# A selection: hits, their analogues and other compounds. The true share with any hit is near 3.7%.
# Wnt bcat act = activators of Wnt/beta-catenin signaling; Wnt/beta-catenin reporter cell assay, activator, plate reader; activation, % at 9.35 µM; actives 1.2% (n = 300,000); AID 743398; in the data active = activation above about 30%, passing the limit was not always enough; inconclusive = no clear call, values can overlap the other calls;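 note: 0% = neutral control wells and 100% = positive control wells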
# Ecoli rRNA inh = inhibitors of bacterial rRNA selective over humanized ribosomes | E. coli WT GFP vs humanized-ribosome RFP mutants, fluorescence, 24 h; active compounds read low; DMSO median 0, no signal -100 | GFP signal change (wild-type ribosome), % (concentration not given with the values) | actives 1.6% (n = 350,000) | AID 720706;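 active = significant combined selectivity score with lowered wild-type GFP, culture density cut under 30%, mutant RFP and density less affected; inactive = any of these conditions unmet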
# MITF TRPM1 HTS = increases MITF-driven TRPM1 promoter luciferase signal; SK-MEL-5 TRPM1-promoter luciferase, 24 h; % of positive control, neutral wells = 0; activation, % at 12.5 µM; actives 0.75% (n = 300,000); AID 588334;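 active = mean activation of at least 80% with every replicate also reaching 80%; inconclusive = mean reaches 80% but some replicate falls short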;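 note: 0% = neutral control wells and 100% = parthenolide positive control wells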
# esBAF inh = blocks esBAF chromatin remodeling in mouse ES cells | Bmi1-luciferase knock-in reporter, 24 h; 100% = twice the neutral-well signal | reporter increase, % at 12.5 µM | actives 2% (n = 350,000) | AID 602393; in the data active = activation above about 40%; inconclusive = no clear call, values can overlap the other calls;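 note: 0% = median of the plate's neutral control wells and 100% = double that signal; a rise in the Bmi1 reporter signal indicates esBAF inhibition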
# AF4-AF9 inh = inhibitors of human MLL-AF4/AF9 interaction | P42568 | inhibition, % at 10 µM | AlphaScreen, biotin-AF4 peptide binding to FLAG-AF9 | actives 0.47% (n = 350,000) | AID 651704;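 active = every replicate reaching a set inhibition limit, whatever the replicate mean, cut at about 25% in these data; inconclusive = mean inhibition reaches that limit but some replicates miss it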;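 note: 0% = plate neutral control median and 100% = total signal loss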
# Target sequence (P42568 whole entry, looked up): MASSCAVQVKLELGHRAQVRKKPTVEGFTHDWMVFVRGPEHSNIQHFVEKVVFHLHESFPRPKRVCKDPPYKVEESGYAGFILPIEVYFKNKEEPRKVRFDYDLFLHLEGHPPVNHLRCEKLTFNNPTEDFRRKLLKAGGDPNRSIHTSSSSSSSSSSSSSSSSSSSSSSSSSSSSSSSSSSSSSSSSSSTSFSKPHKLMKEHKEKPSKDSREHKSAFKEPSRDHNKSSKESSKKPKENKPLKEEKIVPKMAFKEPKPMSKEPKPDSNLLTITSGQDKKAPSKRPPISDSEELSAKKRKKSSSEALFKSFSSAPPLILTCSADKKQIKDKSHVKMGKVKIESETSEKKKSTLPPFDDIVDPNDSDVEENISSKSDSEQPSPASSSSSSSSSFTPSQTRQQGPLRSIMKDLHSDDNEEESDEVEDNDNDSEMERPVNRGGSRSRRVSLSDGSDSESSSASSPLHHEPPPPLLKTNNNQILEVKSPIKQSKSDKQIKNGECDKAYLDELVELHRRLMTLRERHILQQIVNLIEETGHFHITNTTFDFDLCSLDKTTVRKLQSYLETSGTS
# The depositor's hits bear a star; ? = inconclusive; / = not tested or not shown.
SMILES,Wnt bcat act,Ecoli rRNA inh,MITF TRPM1 HTS,esBAF inh,AF4-AF9 inh
COc1ccc(N2CCN(c3ccc(NC(=O)/C=C\C(=O)O)cc3)CC2)cc1,45*,0,-5,-5,1
CCOC(=O)CC(=O)c1[nH]c(C)c(C(=O)OCC)c1C,2,-2,49,/,-5
Cc1ccc2c(c1)sc1nc(=O)n(-c3ccccc3)c(=O)n12,55*,20,48,/,0
O=C(C1CC1)N1CCN(c2ccc([N+](=O)[O-])cc2-n2cccc2)CC1,2,-30*,/,/,14
C[C@@H]1CCCCO[C@H](CN(C)C(=O)Nc2ccc(C(F)(F)F)cc2)[C@@H](C)CN([C@H](C)CO)C(=O)c2cc(NC(=O)NC3CCCCC3)ccc2O1,/,7,/,-6,-4
CCOc1cc(C2C3=C(CC(C)(C)CC3=O)N(CCCOC)C3=C2C(=O)CC(C)(C)C3)ccc1OC,-1,11,1,-6,29*
CCC(NC(=O)C1CCC1)c1ccccc1 (configuration not stated),-3,/,8,-2,/
CC1(C(=O)NS(=O)(=O)c2cccc(F)c2)CCN1C(=O)c1ccccc1CCc1ccccc1 (configuration not stated),-2,-1,/,4,-3
C[C@@H]1CN([C@H](C)CO)S(=O)(=O)c2ccc(-c3cccnc3)cc2O[C@@H]1CN(C)Cc1ccccn1,/,4,/,-7,1
CC(C)OC(=O)CSc1nnnn1-c1ccc2c(c1)OCCO2,10,/,52,69*,/
CCSc1cc(N2CCCC2)nc(-c2ccc(Cl)cc2)n1,-1,3,0,1,-5
O=C(CN1C(=O)/C(=C/c2ccc(F)cc2)SC1=S)N1CCN(CCc2ccccn2)CC1,0,-30*,-7,0,1
O=C(COc1ccc(Cl)cc1Br)Nc1nnc(C2CC2)s1,8,-3,31,21,-1
CCOc1ccc(-c2cc(C(=O)Nc3ccc(F)cc3)[nH]n2)c(C)c1,-4,-2,/,65*,0
COc1ccc(-c2cc(C(F)(F)F)nc(S(C)(=O)=O)n2)cc1,/,/,/,-30,/
Cc1cccc(/C(N)=N/OC(=O)Cc2cccs2)c1,/,/,95*,48*,/
CCOC(=O)c1ccc(NC(=O)c2ccccc2)cc1,19,24,114*,36,1
O=C(Nc1cccs1)Nc1ccccc1Cl,/,/,14,44*,/
C=CCc1cccc(/C=N/NC(=O)c2ccccc2OC)c1O,12,-3,14,44*,1
CCO[C@H]1OC(C(=O)O)=C[C@@H](c2ccccc2)[C@@H]1CCCO,1,-2,0,3,-1
CC(=O)Nc1ccc(S(=O)(=O)C(C#N)c2nc3ccccc3nc2NCCCO)cc1 (configuration not stated),2,6,-3,4,-1
Cc1c(C(=O)Nc2ccc(Nc3ccccc3)cc2)cccc1[N+](=O)[O-],-2,-15,-4,-4,9
CC(C)(C)N(Cc1ccccc1)C(=O)CN1C(=O)c2ccccc2C1=O,13,4,24,46*,-1
COc1ccc(C(CNC(=O)c2cc(C)oc2C)N2CCOCC2)cc1 (configuration not stated),-2,/,11,3,/
COCCNC(=S)NNC(=O)c1ccco1,/,/,-2,3,/
SMILES,Wnt bcat act,Ecoli rRNA inh,MITF TRPM1 HTS,esBAF inh,AF4-AF9 inh
Cc1ccc(-c2ccc([C@H]3[C@H]4CN(C(=O)Nc5ccc(F)cc5)CC(=O)N4[C@H]3CO)cc2)cc1,/,1,/,/,-1
c1csc(C2Nc3ccccc3-c3nc4ccccc4n32)c1 (configuration not stated),80*,/,36,/,/
Cc1ccc(S(=O)(=O)Nc2cccc3c2O[C@@H](CN(C)C(=O)Nc2ccc(F)cc2)[C@H](C)CN([C@@H](C)CO)C3=O)cc1,/,2,/,-2,-4
O=C(Nc1cccc(Cl)c1)OCCOc1ccccc1,7,-23,80,61*,-10
c1cnc2nc(-c3ccc4c(c3)OCO4)cn2c1,-2,14,87*,?,-1
Cc1ccc(N2C(=O)c3ccc(N)cc3C2=O)cc1C,/,/,/,89*,/
COc1ccc(CSCC(=O)N/N=C/c2ccccc2O)cc1,-5,-34,-6,/,-1
CC(C)C(O)C1CCN(Cc2nc(-c3cccs3)no2)CC1 (configuration not stated),8,29,50,58*,-1
O=C(COC(=O)Cc1ccc(F)cc1)NCCc1ccccc1,0,4,1,/,-3
COc1cc(CNc2ncc(-c3ccc(Br)cc3)n2C)cc(OC)c1OC,-1,-19*,/,-1,12
